From PubChem BioAssay (NCI)
The panel holds about 83,000 compounds, 20% with a hit somewhere; the sample as a whole holds those more often.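 Method: cells in 96-well plates; compound added at one concentration; 48 h incubation; percent growth measured; values under 10 scored active.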 Unmarked numbers belong to inactive results. Activity calls are given as the source filed them.

Test system: KM12 colon
Assay: NCI-60 one-dose screen, 48 h (100 = growth as untreated, 0 = no growth, -100 = all killed)
Details: 10 µM unless noted

Row | SMILES | growth
1 | CCOC(=O)c1c(NC(=O)c2ccc(C(C)C)cc2)sc2c(CN(C)C)c(O)ccc12 | 1.36% (active)
2 | CCN(CC)c1nc(SCc2ccccc2Cl)ncc1C | 108%
3 | O=C1Nc2ccc(I)cc2C1=O | 82.8%
4 | O=S(=O)(NCCNc1nccc(-c2c(-c3cccc(F)c3)nc3occn23)n1)c1ccc(Br)cc1 | 88.9%
5 | CC(C)c1ccc(COCc2cc(CN3CCCC3)c(O)c3ncccc23)cc1 | 14.1%
6 | COc1ccc2cc(C(=O)c3coc4ccc(O)cc34)ccc2c1 | 90.3%
7 | O=C(CI)NC1Oc2ccccc2-c2oc(=O)c(-c3ccccc3)cc21 (stereo not drawn) | 2.37% (active)
8 | Cc1ccc(-n2c(=S)[nH]c3sc4c(c3c2=O)CCC(=O)C4)cc1 | 41.7%
9 | COc1cccc(/C=C/C(=O)c2cc3c(N)c(C(=O)Nc4ccccc4)sc3nc2C)c1 | 17.6%
10 | O=C1C(Cl)=C(Oc2ccccc2)C(=O)c2ccccc21 | 27.1%
11 | CC(C)OC(=O)c1ccc2[nH]c(O)c(C(=Nc3ccc(N(C)C(=O)CN4CCN(C)CC4)cc3)c3ccccc3)c2c1 | -43.2% (active)
12 | N#CC1C=CN(CC(N)=O)c2ccc3cccnc3c21 (stereo not drawn) | 105%
13 | S=C(Nc1ccc(-c2nc(N3CCOCC3)c3cccn3n2)cc1)Nc1cccnc1 | 28.1%
14 | Cc1cc2c(O)c(-c3cccc(Cl)c3)c3sc(=O)oc3c2cc1C | 64.3%
15 | COC(=O)[C@H]1CCCN1C[C@@H](O)CN1C(=O)/C(=C\c2cc(OC)c(OC)c(OC)c2)c2ccccc21 | 98.9%
16 | CS(=O)(=O)Nc1cc(-c2ccc3ncnc(Nc4c(Cl)ccc5c4OCO5)c3c2)cnc1Cl | -39.7% (active)
17 | COc1ccc(C(=S)N2CCN(c3ccccc3Cl)CC2)cc1OC | 123%
18 | CC(C)N1CN2C(=S)NC3C2N(C1)C(=S)N3C (stereo not drawn) | 94.4%
19 | O=C(c1ccc(-c2nc(CSc3nc4ccccc4s3)no2)cc1)N1CCSCC1 | 57.7%

Row | SMILES | growth
20 | O=Nc1c(-c2c(O)[nH]c3ncccc23)[nH]c2ccccc12 | 15%
21 | O=C(CSc1nnc2n1S(=O)(=O)c1ccccc1N2c1ccccc1)Nc1nc2ccc(F)cc2s1 | 108%
22 | O=C1/C(=C/c2ccccc2Br)COc2ccc(O)c(O)c21 | -7.57% (active)
23 | CCOC(=O)C(=Cc1cccc(Br)c1)C(=O)OCC | 11.9%
24 | COC(C(=O)[C@@H](O)[C@@H](C)O)[C@@H]1Cc2cc3cc(O[C@H]4C[C@@H](O[C@H]5C[C@@H](O)[C@H](O)C(C)O5)[C@H](O)C(C)O4)cc(O)c3c(O)c2C(=O)[C@H]1O[C@H]1C[C@@H](O[C@H]2C[C@@H](O[C@H]3C[C@@H](OC)[C@H](O)C(C)O3)[C@@H](O)C(C)O2)[C@H](O)C(C)O1 (stereo partly drawn) | 40%
25 | Cc1ccc(-c2cc(-c3ccc(Cl)cc3)nc(NC(=O)c3cccnc3)n2)cc1 | 99.8%
26 | Fc1cccc(CNc2c3ccccc3nc3ccccc23)c1F | 87%
27 | CN(C)CC(=O)Nc1ccc2ncnc(Nc3ccc(Oc4cccc(C(F)(F)F)c4)c(Cl)c3)c2c1 | 55.5%
28 | Cc1cc(N)c2cc(NC(=O)/C=C\c3ccccc3Cl)ccc2n1 | -83.8% (active)
29 | N#CC1=C(N)Oc2c(sc3c(F)cccc23)C1c1ccc(F)cc1 (stereo not drawn) | 30.3%
30 | C/C(=C(/c1ccc(Cl)cc1)c1ccc(OCCN2CCCC2)cc1)c1ccc(Cl)cc1 | 52.4%
31 | COC(=O)c1ccc2c(c1)C(=O)c1c-2n(CCCN)c(=O)c2cc([N+](=O)[O-])ccc12 | -97.2% (active)
32 | CS(=O)(=O)C1=CN(CCO)C(=O)N2CCCN=C12 | 105%
33 | O=C1Nc2ccccc2[C@]12CC(c1ccccc1)=NN2 | 31.9%
34 | O=C(Cn1c(=O)sc2nc3ccccc3nc21)Nc1ncc(Cc2cccc(Cl)c2Cl)s1 | 99.9%
35 | O=C(N/N=C/c1ccc(F)cc1)c1ccc(C(F)(F)F)nc1Nc1cccc(C(F)(F)F)c1 | -4.29% (active)
36 | COC(=O)[C@]1(C)CCC[C@]2(C)[C@H]3C[C@H]4C(C(C)C)=C[C@]3(CC[C@H]21)[C@H]1[C@@H]4[C@@H](OCCC#N)CC[C@@H]1OCCC#N | 40.2%
37 | CN(C)c1ccc(Nc2cc(-c3cccc(OC(F)(F)F)c3)nc3ccc(N4CCCC4)cc23)cc1 | -45.5% (active)
38 | CCn1c(=S)sc2c(Nc3ccc(F)cc3)nc(-c3cccnc3)nc21 | 69.7%
